From PubChem BioAssay (NCATS)
Results filed as inconclusive are left out. Values without a mark were called inactive. Active and inactive are the calls of the source. Calls come from the whole dose curve; as a rule, active = well fitted inhibition curve with a large enough effect; inconclusive = small, poorly fitted or top-dose-only effect; inactive = flat fitted curve, though single readings scatter.

How the values were obtained:
[1] = test system: CRL-7250; experiment: Cytotoxic Profiling of Annotated Libraries Using Quantitative High-Throughput Screening (AID 1296008); conditions: Five cell lines viability, CellTiter-Glo ATP luminescence, 48-72 h; max response: stronger effect = lower value; note: nearly all actives have a fitted effect of over 60% in size
Summary of the method: (§1)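 Cells exposed to compounds for 48 or 72 hr at 37 degrees Celsius. Viability read as ATP-coupled luminescence with CellTiter-Glo after 10 min at room temperature.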

[2] = test system: HEK293; experiment: as above; conditions: Five cell lines viability, CellTiter-Glo ATP luminescence, 48-72 h; max response: stronger effect = lower value
Summary of the method: as §1
% is set by controls: 0 for no effect and ±100 for the full control effect; potency is the fitted concentration of half-maximal effect.

Compound: Nc1ccc(/C=C/C(=O)NCc2cc3cc(-c4ccc(C(=O)N5CCC(F)(F)CC5)cc4)cc(-c4ccc(F)cc4)c3o2)cn1
- Potency [1]: 3660 nM (active)
- Potency [2]: 580 nM (active)

Compound: COc1ccc(/C=C/C(=O)O[C@H]2[C@H](O[C@H]3[C@@H]4C=CO[C@@H](O[C@@H]5O[C@H](CO)[C@@H](O)[C@H](O)[C@H]5O)[C@@H]4[C@@]4(CO)O[C@@H]34)O[C@@H](C)[C@H](O)[C@H]2OC(C)=O)cc1
- max response [1]: 3.12%
- max response [2]: -1.88%

Compound: COC(=O)Cc1cc2c(c([N+](=O)[O-])c1)N(C(=O)CC[C@H](N)C(=O)O)CC2
- max response [1]: -4.18%
- max response [2]: -4.25%

Compound: CC(=O)O[C@H]1C[C@@](O)(C(C)C)C2[C@@H](OC(=O)c3ccc(O)cc3)C[C@@]3(C)O[C@H]3C[C@]21C (some centres undefined)
- max response [1]: -0.746%
- max response [2]: -5.37%

Compound: CC(=O)OC1CC2(C)C3=CCC4(C)C5C(O)C(O)C(C(C)C)C5(C)CCC4(C)C3CCC2C(C)(C)C1OC1OC(CO)C(O)C(O)C1O (centres undefined)
- max response [1]: -9.78%
- max response [2]: -1.39%

Compound: CCC(O)C(C)C1CCC(C(C)C(=O)O)O1 (centres undefined)
- outcome [1]: inactive
- max response [2]: -7.28%

Compound: C[C@@H]1CC[C@]2(C(=O)O)CC[C@]3(C)C(=CCC4[C@@]5(C)C[C@@H](O)[C@H](O)[C@@](C)(CO)C5CC[C@]43C)C2[C@]1(C)O (some centres undefined)
- max response [1]: -3.26%
- max response [2]: -12.2%
